Measured values as given in PubChem BioAssay AID720504 (National Center for Advancing Translational Sciences (NCATS), 2013).
In all, about 360,000 compounds went through this assay and about 10,000 (2.8%) were called active. Inconclusive results (about 4%) are left out. Calls come from the whole dose curve; as a rule, active = well fitted inhibition curve with a large enough effect; inconclusive = small, poorly fitted or top-dose-only effect; inactive = flat fitted curve, though single readings scatter. The list comes from a sample in which actives are over-represented; it also holds similar structures and randomly drawn compounds.

target: Serine/threonine-protein kinase PLK1 (Homo sapiens) (UniProt P53350); assay: qHTS for Inhibitors of PLK1-PDB (polo-like kinase 1 - polo-box domain): Primary Screen; conditions: Plk1 PBD binding of FITC phosphopeptide, fluorescence polarization; note: nearly all actives have a fitted effect of over 65% in size; for max response, negative = inhibition: series mostly up to about 57 µM
% is set by controls: 0 for no effect and ±100 for the full control effect; potency is the fitted concentration of half-maximal effect.

Serine/threonine-protein kinase PLK1 (Homo sapiens), sequence (P53350 whole entry, looked up, the tested form may be a part): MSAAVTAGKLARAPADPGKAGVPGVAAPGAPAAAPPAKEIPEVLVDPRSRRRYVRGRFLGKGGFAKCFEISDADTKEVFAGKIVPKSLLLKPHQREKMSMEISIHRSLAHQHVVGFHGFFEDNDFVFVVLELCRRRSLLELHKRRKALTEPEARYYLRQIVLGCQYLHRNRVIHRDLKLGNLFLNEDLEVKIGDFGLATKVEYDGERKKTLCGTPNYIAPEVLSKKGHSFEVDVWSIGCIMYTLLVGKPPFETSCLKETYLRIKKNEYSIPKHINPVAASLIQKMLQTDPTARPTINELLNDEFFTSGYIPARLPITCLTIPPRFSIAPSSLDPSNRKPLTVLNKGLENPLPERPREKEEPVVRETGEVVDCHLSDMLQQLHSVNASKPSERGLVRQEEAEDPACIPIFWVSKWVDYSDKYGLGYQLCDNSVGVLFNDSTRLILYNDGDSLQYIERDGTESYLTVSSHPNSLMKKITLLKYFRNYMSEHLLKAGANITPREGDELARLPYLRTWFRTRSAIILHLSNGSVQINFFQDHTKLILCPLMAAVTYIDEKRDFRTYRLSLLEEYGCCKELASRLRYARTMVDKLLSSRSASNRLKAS

Compound	max response, negative = inhibition	Potency
CC1(C(=O)NCC2CCOCC2)Cc2c(-c3cccc(C(N)=O)c3)ccnc2O1 (stereo unspecified)	-6.03% (inactive)	–
O=C1Nc2cc(C(=O)N3CCN(c4ccc(F)cc4)CC3)ccc2NC1CSCc1cccc(F)c1 (stereo unspecified)	–	29.9 µM (active)
CCCCCCCCN1C(=O)[C@H](CC(=O)NCC23CC4CC(CC(C4)C2)C3)C[C@@]2(C(=O)OC)CCCCC=C12	-9.18% (inactive)	–
CCOC(=O)[C@]12CCCC=C1N(Cc1cccc3ccccc13)C(=O)[C@H](CC(=O)NCC13CC4CC(CC(C4)C1)C3)C2	-3.19% (inactive)	–
COc1c(C(=O)N2CCCC2)ccc2ccccc12	-0.934% (inactive)	–
O=C1NC[C@H](Cc2ccc(O)cc2)N(C[C@H]2CCCN2C[C@H](Cc2ccccc2)N2C[C@H](Cc3ccccc3)N(CCc3ccccc3)C(=O)C2=O)C1=O	-6.61% (inactive)	–
CN1CCN(c2nc3c(c(=O)[nH]c(=O)n3C)n2Cc2cccc3ccccc23)CC1	-17.6% (inactive)	–
CCc1nnc(NS(=O)(=O)c2ccc(NC(=S)NC(=O)c3cccs3)cc2)s1	–	18.9 µM (active)
Cc1ccc(N(C(=O)C(F)(F)F)C(C(=O)NC2CCCCC2)c2ccncc2)cc1C (stereo unspecified)	–	11.9 µM (active)
CCCOc1ccc(Cn2c(O)cc(=O)[nH]c2=O)cc1	-26.3% (inactive)	–
CC(=O)NCCC(=O)Nc1cc(S(=O)(=O)N2CCOCC2)ccc1N1CCOCC1	-0.805% (inactive)	–
Cc1ccc(-c2nc3ccc(Cl)cn3c2Cc2ccccc2)cc1	-1.46% (inactive)	–
COc1ccc(NC(=O)C2=NNC(=O)CC2)cc1S(=O)(=O)N1CCCCC1	–	16.8 µM (active)
COc1ccc(-c2cn(-c3ccc(OC)cc3)c(=S)[nH]2)cc1	–	21.2 µM (active)
COC(=O)[C@]12CCCCC=C1N(Cc1ccc3c(c1)OCO3)C(=O)[C@H](CC(=O)N1CCOCC1)C2	-9.01% (inactive)	–
COC(=O)c1ccc2nc(C3CCCCC3)c(Cc3cccc(F)c3)n2c1	-6.81% (inactive)	–
CCCc1ccc(-c2c(C)sc(NC(=O)c3ccnn3C)c2C#N)cc1	–	10.6 µM (active)
Cc1cc(C)c(-c2c(O)c3ccccc3n(C)c2=O)c(C)c1	-5.02% (inactive)	–
CCC(C(=O)NCc1ccc(OC)cc1)n1nc(C)n2c(cc3occc32)c1=O (stereo unspecified)	-1.71% (inactive)	–

Compound	max response, negative = inhibition	Potency
CCCCCc1c(-c2ccc(OC)c(OC)c2)ncn1CCc1ccccc1OC	-4.35% (inactive)	–
S=c1[nH]c2ccccc2c2ccccc12	–	18.9 µM (active)
CC(=O)Nc1ccc(S(=O)(=O)Nc2ccc(N3CCCCC3)cc2)cc1	-2.92% (inactive)	–
CC1(C(=O)NS(=O)(=O)c2ccccc2)CCN1C(=O)c1ccccc1 (stereo unspecified)	-4.3% (inactive)	–
CCc1nc2c(OCCOc3ccccc3)cccn2c1N(C=O)Cc1ccc(OC)cc1	-6.91% (inactive)	–
CC(C)(C)c1cc(C(=O)NCc2cccnc2)ccn1	-6.13% (inactive)	–
COc1ccc(NC(=O)C(NC(C)=O)C(=O)NCc2ccccc2Cl)cc1 (stereo unspecified)	–	15 µM (active)
CC(=O)Nc1cc(-c2ccc(N3CCN(C)CC3)cc2)cn2c(-c3cccc(C(=O)N(C)C)c3)cnc12	-2.75% (inactive)	–
O=C(CC[C@H]1O[C@@H](n2ccc(=O)[nH]c2=O)[C@H](O)[C@@H]1O)N[C@H](Cc1ccccc1)C(=O)NCc1ccco1	-11.9% (inactive)	–
CC(C)NC(=O)C1(C)CCCCCN1C(=O)c1ccc(-c2ccccc2)cc1 (stereo unspecified)	-8.92% (inactive)	–
CN(Cc1ccccc1)C(=O)CCNC(=O)Cn1cnc2ccccc2c1=O	-6.79% (inactive)	–
COc1ccccc1N1CC(C(=O)Nc2nnc(SCC(=O)NC(C)C)s2)CC1=O (stereo unspecified)	-26.4% (inactive)	–
C[C@H]1NS(=O)(=O)c2cc(Cl)ccc2O[C@@H]1c1ccccc1	-5.69% (inactive)	–
CCCCCCCCCCOC(=O)Cn1c(COc2ccc(C)cc2)[n+](C)c2ccccc21	-18.7% (inactive)	–
CN(C)c1nc(Nc2ccc(Cl)c(Cl)c2)nc(N(C)C)n1	–	2.99 µM (active)
Cc1c(NC(=O)CSc2nnnn2-c2ccc(C(=O)O)cc2)c(=O)n(-c2ccccc2)n1C	-21.9% (inactive)	–
CCOC(=O)c1cc(-c2sc(NC(=O)c3ccccc3)nc2C)n(-c2ccc(Br)cc2)n1	-6.87% (inactive)	–
CCc1noc(C)c1C(=O)OCC(=O)c1ccc(NC(=O)CC(C)C)cc1	-8.24% (inactive)	–
COc1ccc(-c2ccc(CN3C(CC(C)C)C(=O)N(Cc4cn(CC5CCCCC5)nn4)CCS3(=O)=O)cc2)cn1 (stereo unspecified)	-1.42% (inactive)	–

Compound	max response, negative = inhibition	Potency
Cc1ccc(CCNC(=O)CN2C(=O)CSc3ccc(S(=O)(=O)N4CCOCC4)cc32)cc1	-9.68% (inactive)	–
COC(=O)[C@@]12C[C@@H](CC(=O)N3CCC(c4ccccc4)CC3)C(=O)N(Cc3ccccc3)C1=CCC(C)(C)C2	-1.16% (inactive)	–
COc1ccc(C(=O)N2CCCCC2c2cc(C(=O)Nc3ccccc3)no2)cc1 (stereo unspecified)	-2.81% (inactive)	–
COc1cccc(CNC(=O)CN(C)S(=O)(=O)c2ccc3c(c2)c(=O)n(C)c(=O)n3C)c1	-6.18% (inactive)	–
CC(=O)Nc1cccc(-c2cc(NC=O)c3ncc(-c4ccc(F)c(Cl)c4)n3c2)c1	-21.6% (inactive)	–
O=S(=O)(c1ccc(F)cc1)N1CCN(C(=S)NCc2ccco2)CC1	-10.7% (inactive)	–
CC[C@@H](C)[C@H](NC(=O)CCc1c(C)c2cc3c4c(oc3c(C)c2oc1=O)CCCC4)C(=O)O	-24% (inactive)	–
O=C1[C@H]2[C@@H](c3ccc(C(F)(F)F)cc3)N[C@]3(CCCN(Cc4ccc(Cl)cc4)C3=O)[C@H]2C(=O)N1Cc1ccccc1	-4.13% (inactive)	–
CCNC(=O)C1(C)CCN(C(=O)c2ccccc2)C1 (stereo unspecified)	-1.07% (inactive)	–
CN(C)c1nc(=Nc2cccc(Cl)c2)ss1	–	6.7 µM (active)
CCOc1ccc(NC(=O)C(C)N2C(=O)c3ccccc3C2=O)cc1 (stereo unspecified)	-11.1% (inactive)	–
CC(=O)C[C@@H]1OC[C@H](C)N1S(=O)(=O)c1ccc(C)cc1	-5.26% (inactive)	–
COc1ccc(CC(N)c2csc(NC(=O)Nc3ccc(C(C)C)cc3)n2)cc1 (stereo unspecified)	-5.6% (inactive)	–
O=C(Cn1nc(CNc2ccc(Cl)cc2)[n+]2c1CCCCC2)c1ccc(Cl)cc1	–	21.2 µM (active)
O=c1[nH]c2ccccc2s1	-9.39% (inactive)	–
Cc1ccc(CN2CC(N3CCC(Cc4ccccc4)CC3)CS2(=O)=O)cc1 (stereo unspecified)	-6.9% (inactive)	–
Cc1ccc(C(=O)OCC(=O)NCc2ccc3c(c2)OCO3)s1	-7.48% (inactive)	–
CC1CCC(NC(=O)CN(C)S(=O)(=O)c2ccc3c(c2)c(=O)n(C)c(=O)n3C)CC1 (stereo unspecified)	–	18.9 µM (active)
